Source: PubChem BioAssay (several laboratories)
In the library only some 2.2% were active in any assay of this set; here they are far more common.
TROY NFkB inh – inhibitors of TROY-driven NF-kB signaling, primary screen, Q293 LMP1-TROYcd cells, NF-kB luciferase, uHTS; Q293 LMP1-TROYcd NF-kB luciferase reporter, 4 h; inhibition, % at 10 µM; actives 0.98% (n = 360,000); AID 1347056, 2019;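 active = compounds whose plate-normalised and pattern-corrected inhibition of the luciferase reporter signal at the single screening dose is 50% or more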
TWEAK Fn14 block – inhibitors of TWEAK-Fn14 signaling, primary screen, luciferase reporter cells, uHTS | inhibition, % at 10 µM | actives 2% (n = 360,000) | TWEAK-stimulated Fn14 reporter cells, luciferase luminescence, 8 h; in the data active = inhibition above about 50%
LGR2 inh – inhibitors of bursicon-induced LGR2 CRE-luciferase signal, primary screen, cell-based, HEK293, CRE-luciferase reporter, bursicon stimulation | Drosophila bursicon receptor LGR2 (rickets) | bursicon-stimulated, 4 h | inhibition, % at 9.99 µM | actives 0.35% (n = 380,000) | AID 720647, 2013;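 active = drop in luminescence signal, shown as inhibition above about 50% in the replicate tests, limit read from the data, passing the limit was not always enough; inconclusive = probably only some replicates passing the limit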;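 note: agonist challenge used bursicon conditioned medium at about half maximal strength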
HSP90 refold inh – HSP90 inhibitors, primary screen, cell lysate, luminescence; Heat shock protein HSP 90 (rabbit reticulocyte lysate; luciferase refolding); Rabbit reticulocyte lysate, luciferase refolding luminescence, 3 h; inhibition, % at 5.6 µM; actives 0.91% (n = 290,000); AID 1789, 2009;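 active = inhibition above the screen-wide mean plus 3 SD, computed separately per campaign, cut at about 16% in these data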;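 note: inhibitors lower the luminescence because luciferase stays unfolded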
A number is an active result; 0 = inactive; ? = inconclusive; - = no result shown.

SMILES | TROY NFkB inh | TWEAK Fn14 block | LGR2 inh | HSP90 refold inh
CCCC(Oc1ccc(Br)cc1)c1nc2c3cc(OC)c(OC)cc3nc(=S)n2[nH]1 (stereo not drawn) | 62 | 0 | 0 | 0
NC(=O)CSc1nnc2sc3ccccc3n12 | - | 85 | - | 0
O=C(Nc1cccnc1)c1cc(-c2ccccc2)on1 | 0 | 0 | - | 0
Cc1c(C(=O)NCc2ccc3c(c2)OCO3)oc2ccc(S(=O)(=O)N3CCC(C)CC3)cc12 | 0 | 59 | - | 0
C[C@@H]1CN([C@H](C)CO)C(=O)c2cc(NC(=O)Nc3cccc4ccccc34)ccc2O[C@@H](C)CCCCO[C@H]1CN(C)S(=O)(=O)c1ccc(F)cc1 | - | - | 0 | -
CN1CCN(C(=O)c2cc3c(c(-c4cccc(C#CCC5CCCC5)c4)n2)[C@H](CCO)N(S(=O)C(C)(C)C)C3)CC1 (stereo partly drawn) | - | - | 0 | -
CC1=NN(C(N)=S)C(=O)C1N=Nc1ccc(S(N)(=O)=O)cc1 (stereo not drawn) | 0 | 0 | 0 | 0
N#CCCn1[nH]c(-c2ccccc2)cc1=O | 0 | 0 | 0 | 31
COc1ccc2c3c(n(C)c2c1)[C@H](CO)N(C(C)=O)CC31CCN(S(=O)(=O)c2ccccc2)CC1 | - | - | 0 | -
c1ccc(-c2csc(NNC3=NCCCCC3)n2)cc1 | 52.8 | 0 | 0 | 0
Cc1cc(NC(=O)CCCSc2nc(-c3ccco3)cc(C(F)(F)F)n2)n(-c2ccccc2)n1 | - | 62 | - | 0
O=C1c2cccnc2C(=O)N1CO | 0 | 0 | - | 0
O=C(NC(=S)N1CCCCC1c1cccnc1)c1ccc(Br)cc1 (stereo not drawn) | 0 | 0 | 0 | 0
O=C(CCN1C(=O)NC2(CCCC2)C1=O)Nc1ccc(-c2nc3ccccc3s2)cc1 | 0 | 60.4 | 0 | -
CCCNC(=O)[C@@H]1[C@@H](CO)[C@@H]2Cn3c(ccc(-c4ccc(F)cc4)c3=O)[C@H]1N2CC | - | - | 0 | -
CCOC(=O)c1sc(NC(=O)c2ccc(S(=O)(=O)N3CCOCC3)cc2)nc1-c1ccccc1 | 0 | 65 | 0 | 0
O=C(c1ccccc1F)N1C[C@@H]2[C@H](c3ccccc31)[C@H](CO)N2C(=O)c1cccnc1 | - | - | 0 | -
COc1ccc(-c2c(C)nc3c(-c4ccsc4)cnn3c2N)cc1 | 57 | 0 | 0 | 0
O=C(NCC[C@H]1CC[C@@H](NC(=O)C2CCCCC2)[C@@H](CO)O1)c1cc(Cl)cc(Cl)c1 | - | - | 0 | -
CC(=O)c1cccc(NC(=O)COC(=O)COc2c(Cl)cc(Cl)c3ccc(C)nc23)c1 | 0 | 63 | - | 0
CCc1ccc(-c2csc(NC(=O)C3CC(=O)N(c4ccc5c(c4)OCCO5)C3)n2)cc1 (stereo not drawn) | 0 | 75 | - | 0
CCNC(=O)C[C@H]1CC[C@H]2[C@@H](COC[C@H](O)CN2C(=O)c2cc(Cl)cc(Cl)c2)O1 | - | - | 0 | -
O=C(CNC(=O)OCc1ccccc1)NCC(=O)NC(Cc1c[nH]c2ccccc12)C(=O)O (stereo not drawn) | 51 | 0 | 0 | -
CN1CCN(c2ccc(NC(=O)COc3ccccc3[N+](=O)[O-])cc2)CC1 | 0 | 0 | 0 | 0
NNc1nc2ccccc2c(=O)n1Cc1ccccc1 | 0 | 74 | 0 | 0
SMILES | TROY NFkB inh | TWEAK Fn14 block | LGR2 inh | HSP90 refold inh
O=C(N[C@H]1CC[C@H](CC(=O)N2CCc3ccccc3C2)O[C@H]1CO)C1CCC1 | - | - | 0 | -
COc1cc(/C=C2\CC/C(=C\c3cc(OC)c(O)c(OC)c3)C2=O)cc(OC)c1O | 0 | 80 | - | 0
C[C@H](CO)N1C[C@H](C)[C@@H](CN(C)Cc2ccc(F)cc2)Oc2ncc(C#Cc3cccnc3)cc2C1=O | - | - | 0 | -
Cc1ccc(Cl)cc1N1CCN(C(=O)c2cc3c(=O)[nH]c4ccccc4c3n2C)CC1 | 0 | 0 | 64 | 0
COc1cc(/C=C2\CCC/C(=C\c3ccc(O)c(OC)c3)C2=O)ccc1O | 0 | 85 | 0 | 0
O=C(c1ccsc1)N1CCCC(N2CCN(c3ccccc3F)CC2)C1 (stereo not drawn) | 0 | 94.7 | 0 | 0
CCC(C)c1ccc(C(C)NC(=S)NCc2ccc(F)cc2)cc1 (stereo not drawn) | 0 | 0 | 0 | 0
Cc1ccc(NC(=O)/C=C/c2ccc([N+](=O)[O-])s2)c(C)c1 | 0 | 90.9 | 0 | 0
CC(=O)N1CC2(C1)[C@@H](c1ccc(-c3ccccc3C)cc1)[C@@H](CO)N2C(C)=O | - | - | 0 | -
CO[C@H]1CN(C)C(=O)c2ccc(NC(=O)c3ccccc3)cc2OC[C@@H](C)N(CC2CC2)C[C@H]1C | - | - | 0 | -
CCOc1ccc(NC(=O)c2cnsn2)cc1 | 0 | 57 | - | 0
C[C@@H]1CN([C@H](C)CO)C(=O)c2cc(NC(=O)C3CCCCC3)ccc2O[C@H]1CN(C)S(=O)(=O)c1ccc(Cl)cc1 | - | - | 0 | -
O=C(Nc1nnc(SCC(=O)N2CCOCC2)s1)c1ccccc1 | 73 | 71 | 0 | 0
CCc1nnc(NC(=O)CCC(=O)N2CCN(Cc3ccccc3)CC2)s1 | 0 | 0 | - | 0
COc1ccc(C2C(=O)c3ccccc3C2=O)cc1 | 0 | 0 | - | 0
COc1ccc(OC)c(NC(=O)Nc2cccnc2)c1 | 0 | 52 | 0 | 0
C[C@@H]1CN([C@@H](C)CO)C(=O)c2cc(C#CC3CCCCC3)cnc2O[C@H]1CN(C)Cc1cccnc1 | - | - | 0 | -
COc1cc(/C=C2/CCCC(C(=O)C(F)(F)F)=C2O)ccc1O | 0 | 0 | 0 | 0
O=C(C[C@H]1CC[C@@H](NS(=O)(=O)c2ccc(F)cc2)[C@H](CO)O1)N1CCC(Cc2ccccc2)CC1 | - | - | 0 | -
CCOC(=O)[C@]12CCCC=C1N(Cc1cccc3ccccc13)C(=O)[C@H](CC(=O)NCc1ccc(OC)c(OC)c1)C2 | 0 | 0 | 40 | -
O=C(CSCC(=O)N1CCCc2ccccc21)Nc1nc(-c2ccccc2)cs1 | 0 | 52 | 0 | 0
c1ccc(-c2cc3nc(NCC4CC4)nc(NCC4CCCCC4)c3s2)cc1 | 0 | 56 | 0 | -
CCOCCOC(=O)C1=C(C)N(C)C(=O)NC1c1ccccc1Cl (stereo not drawn) | - | 53 | - | 0
CCOC(=O)/C=C/C(=O)Nc1ccc(S(=O)(=O)Nc2c(C)cc(C)cc2C)cc1 | 50 | 0 | 0 | 0
C[C@@H]1CCCCO[C@@H](CN(C)S(C)(=O)=O)[C@@H](C)CN([C@H](C)CO)C(=O)c2cc(NC(=O)c3ccncc3)ccc2O1 | - | - | 0 | -
COc1ccc2c3c([nH]c2c1)[C@H](CO)N(C(=O)C1CCC1)CC31CN(S(C)(=O)=O)C1 | - | - | 0 | -
Oc1ccc(/C=N/Nc2nc(-c3ccc(Cl)cc3)cc(C(F)(F)F)n2)cc1 | 0 | 79 | - | 0
CC(=O)N1CCCCN2[C@H](CO)[C@H](c3ccc(-c4cccc(C)c4)cc3)[C@@H]2C1 | - | - | 55.1 | -
C[C@@H]1CCCCO[C@H](CN(C)S(=O)(=O)c2cccs2)[C@@H](C)CN([C@@H](C)CO)C(=O)c2cc(N(C)C)ccc2O1 | - | - | 0 | -
CCOC(=O)/C=C/S(=O)(=O)c1ccc(NC(C)=O)cc1 | 0 | 0 | - | 0
